Measured potencies and affinities stand elsewhere.
Each compound was assayed against Acyl-homoserine lactone acylase PvdQ (Pseudomonas aeruginosa (strain ATCC 15692 / DSM 22644 / CIP 104116 / JCM 14847 / LMG 12228 / 1C / PRS 101 / PAO1)) (UniProt Q9I194) (assay: PvdQ acylase enzyme activity blockers – biochemical, fluorescence, plate reader and imaging, cherry-picks, dose response (AID 493231;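 also: 0% = neutral control wells and -100% = reference inhibitor wells; more negative values mean stronger inhibition of the acylase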)). Conditions: purified PvdQ acylase, fluorogenic substrate; series mostly up to 10 µM; activity change, negative = inhibition: at the top concentration; call rule not given here.
Chain of Acyl-homoserine lactone acylase PvdQ (Pseudomonas aeruginosa (strain ATCC 15692 / DSM 22644 / CIP 104116 / JCM 14847 / LMG 12228 / 1C / PRS 101 / PAO1)) (Q9I194 whole entry, looked up): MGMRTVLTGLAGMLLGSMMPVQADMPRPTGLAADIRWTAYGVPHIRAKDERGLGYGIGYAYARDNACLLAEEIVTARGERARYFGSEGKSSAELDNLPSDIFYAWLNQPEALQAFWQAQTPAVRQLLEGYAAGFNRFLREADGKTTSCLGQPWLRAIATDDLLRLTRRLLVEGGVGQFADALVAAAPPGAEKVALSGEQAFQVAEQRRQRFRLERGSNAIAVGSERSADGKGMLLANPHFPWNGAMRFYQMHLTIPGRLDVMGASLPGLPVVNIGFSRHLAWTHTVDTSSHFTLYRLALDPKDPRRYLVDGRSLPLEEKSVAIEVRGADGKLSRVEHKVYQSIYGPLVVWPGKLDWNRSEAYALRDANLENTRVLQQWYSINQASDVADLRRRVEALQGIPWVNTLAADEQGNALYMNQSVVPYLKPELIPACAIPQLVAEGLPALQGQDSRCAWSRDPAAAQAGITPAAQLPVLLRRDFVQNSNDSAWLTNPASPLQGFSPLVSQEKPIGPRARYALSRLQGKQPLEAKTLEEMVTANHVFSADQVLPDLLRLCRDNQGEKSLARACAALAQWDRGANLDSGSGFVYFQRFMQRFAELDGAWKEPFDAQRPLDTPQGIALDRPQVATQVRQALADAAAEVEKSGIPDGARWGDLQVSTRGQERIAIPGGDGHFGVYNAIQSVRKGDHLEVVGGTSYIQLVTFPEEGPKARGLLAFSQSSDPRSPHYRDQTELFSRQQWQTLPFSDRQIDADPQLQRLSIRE

Activity change, negative = inhibition, inactive:
c1ccc(CCc2ccccn2)cc1 1.66 unspecified, CS(=O)(=O)N(CC(=O)Nc1ccccc1C(=O)N1CCOCC1)c1ccccc1 13.9 unspecified, CCOC(=O)Nc1ccc2nc(N3CCCCCC3)sc2c1 16.3 unspecified, Cc1ncc(CN2CCN(Cc3ccc(F)cc3)C(CCO)C2)s1 (centres undefined) 10.5 unspecified, OC(CN1CCOCC1)Cn1c(-c2cccc(Cl)c2)nc2ccccc21 (centres undefined) -1.48 unspecified, Cc1[nH]nc2c1C(c1ccco1)C(C#N)=C(N)O2 (centres undefined) 10.3 unspecified, Cc1ccc(N(c2ncnc(N)c2[N+](=O)[O-])C2CCCCC2)cc1 9 unspecified, Cc1cc(C(=O)OCC(=O)Nc2cc(C)on2)c2ccccc2n1 2.6 unspecified, Cc1ccc(-c2nc(CN(C)Cc3cccc4cnccc34)c(C)o2)s1 -7.83 unspecified, O=C(O)c1ccc(N=Nc2c(O)ccc3ncccc23)cc1 0.421 unspecified, CCOC(=O)c1ccc(Nc2ncccc2[N+](=O)[O-])cc1 4.71 unspecified, CC(NC(=O)C1CCCN(C(=O)c2ccc(Cl)cc2)C1)c1cccc(C(F)(F)F)c1 (centres undefined) -0.568 unspecified, NC(=O)c1ccc(NC(=O)COC(=O)c2n[nH]c3ccccc23)cc1 5.19 unspecified, O=C1CC(c2ccccc2)Cc2nc(NC3CC3)ncc21 (centres undefined) 8.35 unspecified, COc1ccc(NC(=O)C(c2cc3c(cc2[N+](=O)[O-])OCO3)N2CCN(C=O)CC2)cc1 (centres undefined) 3.27 unspecified, NC(=O)c1oc2ccccc2c1NC(=O)Cc1ccccc1 9.46 unspecified, CC1CCCCN1C(=O)CSc1nc2ccccc2[nH]1 (centres undefined) 5.53 unspecified, Cc1cc(C)n2c(SCC(=O)Nc3ccc(F)cc3)nnc2n1 4.45 unspecified, CN1CCN(C(=O)c2cccn(Cc3ccc(C(F)(F)F)cc3)c2=O)CC1 8 unspecified

Reference: PubChem BioAssay AID493231 (Broad Institute, 2011)
